Assay results: PubChem BioAssay (NCATS)
Records with an inconclusive call do not appear. Unless noted, calls come from the whole dose curve; as a rule, active = well fitted curve in either direction with a large enough effect (not every such curve was filed as active); inconclusive = small, poorly fitted or top-dose-only effect, or another doubt; inactive = flat fitted curve, though single readings scatter.

Tests used:
[1] = AP1 Signaling Pathway (AID 357); conditions: ME-180 AP-1-bla reporter, EGF-induced, beta-lactamase ratio, 5 h; at 17.2 µM (top of the series) unless noted;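 note: ME-180 reporter cells stimulated with EGF at its EC50 level; % is set by controls: 0 for no effect and ±100 for the full control effect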
Procedure, shortened: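 Read-out was the 460nm/530nm emission ratio (excitation 405nm) after CCF4 loading for 2.5 hours at room temperature. Cells carried an AP-1-driven beta-lactamase reporter, were stimulated with EC50 EGF plus compound for 5 hours, and AC50 values came from titrations.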

[2] = NFAT Signaling Pathway (AID 444); conditions: Jurkat NFAT-bla M1, carbachol, beta-lactamase ratio, 5 h; at 17.2 µM (top of the series) unless noted;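 note: carbachol stimulus at about its EC50 of 1 µM final; % is set by controls: 0 for no effect and ±100 for the full control effect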
Procedure, shortened: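 Jurkat cells carrying an NFAT-driven β-lactamase reporter and co-transfected muscarinic M1 receptor were treated with compound plus carbachol (1 uM final, an EC50 level) for 5 h at 37 °C. CCF4 loading followed for 1 h at RT; 460/530 nm ratio gave %activity.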

[3] = Stat Signaling Pathway (AID 446); conditions: ME-180 (cervical carcinoma) SIE beta-lactamase reporter, IL-6 stimulated, 5 h; at 17.2 µM (top of the series) unless noted;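 note: ME-180 cervical cancer cells given 40 pM IL-6 alongside compound; SIE-controlled beta-lactamase reporter measured as 460/530 nm FRET emission ratio; % is set by controls: 0 for no effect and ±100 for the full control effect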
Procedure, shortened: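 Normalization used AC90 stimulation (300 pM IL-6) and AC90 inhibition (125 nM pan-JAK inhibitor at 40 pM IL-6). The underlying signal is SIE-driven beta-lactamase in ME-180 cells after 5 h IL-6 exposure with compound.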

[4] = molecular target: Glucocorticoid receptor (Homo sapiens) (UniProt P04150); assay: GR-GFP Redistribution (AID 450;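 active = compounds whose dose series gives a full or clear partial fitted curve of increased nuclear translocation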; note: potency is the fitted concentration of half-maximal effect)
Chain of Glucocorticoid receptor (Homo sapiens) (P04150 whole entry, looked up): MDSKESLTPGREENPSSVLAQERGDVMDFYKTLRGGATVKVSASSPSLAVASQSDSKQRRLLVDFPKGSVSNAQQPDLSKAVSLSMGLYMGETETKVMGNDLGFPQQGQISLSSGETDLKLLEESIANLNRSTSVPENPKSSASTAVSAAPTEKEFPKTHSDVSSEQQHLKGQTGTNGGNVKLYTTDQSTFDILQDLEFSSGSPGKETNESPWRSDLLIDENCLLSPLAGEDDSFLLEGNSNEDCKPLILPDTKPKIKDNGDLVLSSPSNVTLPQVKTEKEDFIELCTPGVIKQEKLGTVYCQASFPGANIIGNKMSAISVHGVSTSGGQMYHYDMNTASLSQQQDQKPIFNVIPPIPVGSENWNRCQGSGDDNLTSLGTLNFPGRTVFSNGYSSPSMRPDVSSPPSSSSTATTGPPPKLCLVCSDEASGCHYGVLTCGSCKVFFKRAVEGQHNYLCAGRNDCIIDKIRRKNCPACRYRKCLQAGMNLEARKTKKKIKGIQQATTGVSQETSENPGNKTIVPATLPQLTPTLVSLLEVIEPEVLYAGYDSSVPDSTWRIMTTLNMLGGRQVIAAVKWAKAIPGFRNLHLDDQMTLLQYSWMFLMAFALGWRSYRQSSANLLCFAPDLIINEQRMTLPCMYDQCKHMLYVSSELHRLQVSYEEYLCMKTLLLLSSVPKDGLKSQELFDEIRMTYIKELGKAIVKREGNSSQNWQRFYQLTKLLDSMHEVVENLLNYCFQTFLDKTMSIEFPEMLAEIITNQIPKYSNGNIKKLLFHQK

Cc1cccc(COc2ccc(/C(O)=C3\C(=O)C(=O)N(CCN(C)C)C3c3ccncc3)cc2)c1 (stereo not given)
inactive: activity change, negative = inhibition [1] 4.68% | activity change, negative = inhibition [2] 13.1% | activity, negative = inhibition [3] 2.96% | Potency [4] > 20.6 µM

CCOC(=O)c1c(N)sc(=S)c2c1CCC2
inactive: activity change, negative = inhibition [1] -21.1% | activity change, negative = inhibition [2] -6.19% | activity, negative = inhibition [3] -7.28% | Potency [4] > 20.6 µM

CN(C)CCOC(=O)Cc1ccc(Cl)cc1
inactive: activity change, negative = inhibition [1] 12% | activity change, negative = inhibition [2] -7.05% | activity, negative = inhibition [3] -4.76% | Potency [4] > 20.6 µM

CSC(=Nc1ccccc1)C1=C(O)COC1=O
inactive: activity change, negative = inhibition [1] 3.1% | activity change, negative = inhibition [2] 4.52% | activity, negative = inhibition [3] -5.43% | Potency [4] > 20.6 µM

COc1ccc(N2CCN(c3nc4c(c(=O)[nH]c(=O)n4C)n3CCCc3ccccc3)CC2)cc1
inactive: activity change, negative = inhibition [1] 22% | activity change, negative = inhibition [2] -12.3% | activity, negative = inhibition [3] -11% | Potency [4] > 20.6 µM

CC1(C)CNC(=O)c2sc(N3CCOCC3)nc2C1
inactive: activity change, negative = inhibition [1] -10.8% | activity change, negative = inhibition [2] 26.7% | activity, negative = inhibition [3] 3.19% | Potency [4] > 20.6 µM

Cc1ccc(C(=O)C2=C(O)C(=O)N(c3ncccn3)C2c2ccc(Cl)cc2)o1 (stereo not given)
inactive: activity change, negative = inhibition [1] -14% | activity change, negative = inhibition [2] 23% | activity, negative = inhibition [3] -10.8% | Potency [4] > 20.6 µM

NC(=O)/C(=N\O)c1ccccc1
inactive: activity change, negative = inhibition [1] -4.98% | activity change, negative = inhibition [2] 15.2% | activity, negative = inhibition [3] -0.233% | Potency [4] > 20.6 µM

CCOC(=O)c1ccc(NCC(O)COc2ccccc2)cc1 (stereo not given)
inactive: activity change, negative = inhibition [1] -4.75% | activity change, negative = inhibition [2] -1.02% | activity, negative = inhibition [3] -4.83% | Potency [4] > 20.6 µM

C=COC(=O)CSc1nc(-c2cccs2)ccc1C#N
inactive: activity change, negative = inhibition [1] 4.27% | activity change, negative = inhibition [2] -19.4% | activity, negative = inhibition [3] 12.2% | Potency [4] > 20.6 µM

COc1ccc(C(=O)N2CCCC(c3ccccc3)C2)cc1 (stereo not given)
inactive: activity change, negative = inhibition [1] -9.81% | activity change, negative = inhibition [2] 18.5% | activity, negative = inhibition [3] 2.57% | Potency [4] > 20.6 µM

CC(C)c1nc2n[nH]c(N)c2c2c1CCCC2
inactive: activity change, negative = inhibition [1] -8.5% | activity change, negative = inhibition [2] 6.42% | activity, negative = inhibition [3] -2.14% | Potency [4] > 20.6 µM

C=CCN=C(C)C1=C(O)CCC1=O
inactive: activity change, negative = inhibition [1] 23.8% | activity change, negative = inhibition [2] -7.26% | activity, negative = inhibition [3] 20.3% | Potency [4] > 20.6 µM

CCCCOC(=O)CSC1=C(C#N)C(c2ccc3c(c2)OCO3)CC(=O)N1 (stereo not given)
inactive: activity change, negative = inhibition [1] -13% | activity change, negative = inhibition [2] 19.6% | activity, negative = inhibition [3] -9.97% | Potency [4] > 20.6 µM

CCOC(=O)C1CCN(c2ncnc3c2cnn3-c2ccc(OC)cc2)CC1
inactive: activity change, negative = inhibition [1] 4.62% | activity change, negative = inhibition [2] -5.45% | activity, negative = inhibition [3] 1.28% | Potency [4] > 20.6 µM

CCOCCn1c(SCc2c(F)cccc2Cl)nc2c1c(=O)[nH]c(=O)n2C
inactive: activity change, negative = inhibition [1] -8.65% | activity change, negative = inhibition [2] -17.4% | activity, negative = inhibition [3] -2.5% | Potency [4] > 20.6 µM

CC1(C)Cc2c(c(N3CCOCC3)nc3snc(N)c23)CO1
inactive: activity change, negative = inhibition [1] -12.8% | activity change, negative = inhibition [2] -24.1% | activity, negative = inhibition [3] -10.9% | Potency [4] > 20.6 µM

Cc1ccc(NC(=O)CSc2nnc(-c3ccco3)c(-c3ccco3)n2)cc1
inactive: activity change, negative = inhibition [1] 0.107% | activity change, negative = inhibition [2] -24.9% | activity, negative = inhibition [3] -23.9% | Potency [4] > 20.6 µM

COc1ccc(N2CC(=O)N(c3ccc(OC)c(OC)c3)CC2=O)cc1OC
inactive: activity change, negative = inhibition [1] 22.8% | activity change, negative = inhibition [2] 5.84% | activity, negative = inhibition [3] 1.83% | Potency [4] > 20.6 µM

Cc1cc(C)n(CC2CC(=O)N(c3cc(Cl)cc(Cl)c3)C2=O)n1 (stereo not given)
inactive: activity change, negative = inhibition [1] -15.1% | activity change, negative = inhibition [2] -7.21% | activity, negative = inhibition [3] 2.96% | Potency [4] > 20.6 µM

OCCN=C(c1ccccc1)C12CN3CN(CN(C3)C1)C2
inactive: activity change, negative = inhibition [1] 6.77% | activity change, negative = inhibition [2] -21.4% | activity, negative = inhibition [3] 3.31% | Potency [4] > 20.6 µM

O=C(O)CCN(CCC(=O)O)c1nnc(SCc2ccccc2)s1
inactive: activity change, negative = inhibition [1] 8.29% | activity change, negative = inhibition [2] 12.2% | activity, negative = inhibition [3] 11.2% | Potency [4] > 20.6 µM

Cc1cc(=O)oc(C)c1C(=O)NCC1CCCO1 (stereo not given)
inactive: activity change, negative = inhibition [1] 2.9% | activity change, negative = inhibition [2] -0.802% | activity, negative = inhibition [3] 1.38% | Potency [4] > 20.6 µM

CCN(CC)CCN1C(=O)C(=O)/C(=C(/O)c2c(C)[nH]c(C(=O)OC)c2C)C1c1cccc(OC)c1 (stereo not given)
inactive: activity change, negative = inhibition [1] 1.88% | activity change, negative = inhibition [2] 3.77% | activity, negative = inhibition [3] 5.49% | Potency [4] > 20.6 µM

CCCSc1nc(O)c(C2OC(=O)c3c2ccc(OC)c3OC)c(=O)n1C (stereo not given)
inactive: activity change, negative = inhibition [1] 17.4% | activity change, negative = inhibition [2] -4.09% | activity, negative = inhibition [3] 3.93% | Potency [4] > 20.6 µM
